Screens as filed in PubChem.
Hits are enriched below; roughly 10% of the tested compounds scored in any of these assays.
FLuc inh: Photinus pyralis luciferase inhibition; AID 1347043; purified P. pyralis luciferase, luminescence, biochemical; Potency, µM (top dose mostly 115 µM), most hits filed as inhibitors; 2.5% of 76,000 active; further: nearly all actives have a fitted effect of over 65% in size
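FLuc 10nM, D-luciferin 10uM, ATP 10uM, Mg acetate 10mM, Tris acetate pH 7.5, Tween/BSA; cpd qHTS; enzyme added last; CCD luminescence.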
HEK293 tox: HEK 293 cell cytotoxicity | 6.6% of 94,000 active | Potency, µM (series often up to 115 µM), without a hit: at the top dose activity change, negative = cytotoxicity, most hits filed as inhibitors | HEK 293 viability, ATP luminescence (CellTiter-Glo), 48-72 h; further: nearly all actives have a fitted effect of over 60% in size
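HEK 293 seeded at 250 cells/well receive compound via pintool. After 48 or 72 hr at 37 degree Celsius, 5% CO2 and 95% humidity, CellTiter-Glo is dispensed and luminescence read following 10 min at room temperature.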
NIH3T3 tox: kills NIH 3T3 cells; NIH 3T3 viability, CellTiter-Glo ATP luminescence, 48-72 h; Potency, µM (doses to about 96.7 µM), without a hit: at the top dose activity change, negative = cytotoxicity, hits mostly inhibitors; 4.3% of 94,000 active; AID 1345082; further: nearly all actives have a fitted effect of over 55% in size
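Viability of NIH 3T3 cells after 48 or 72 hr compound treatment at 37 °C was assessed by CellTiter-Glo, with luminescence imaged following a 10 min room-temperature step.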
NPR1 antag: antagonists of human natriuretic peptide receptor Npr1; HEK293 hNpr1 GloSensor cGMP, ANP-stimulated luminescence; Potency, µM (series often up to 46.3 µM), for inactives: top-dose activity change, negative = inhibition, usual class: inhibitors; P16066; 1.6% of 76,000 active; calls by dose curve; further: nearly all actives have a fitted effect of over 60% in size
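HEK293 cells stably expressing human Npr1 and cGMP GloSensor pGS-40F, loaded 2 h with 2% GloSensor reagent, given compound 30 min at room temperature. Luminescence read before and 20 min after 0.1 nM hNppA.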
GPT2 inh: GPT2 alanine aminotransferase inhibition | AID 1671188 | Recombinant GPT2, coupled pyruvate oxidase/HRP Amplex Red fluorescence | Potency, µM (series often up to 57.7 µM), without a hit: at the top dose activity change, negative = inhibition, most hits filed as inhibitors | 0.25% of 100,000 active; further: nearly all actives have a fitted effect of over 60% in size
Target sequence (Q8TD30 whole entry, looked up): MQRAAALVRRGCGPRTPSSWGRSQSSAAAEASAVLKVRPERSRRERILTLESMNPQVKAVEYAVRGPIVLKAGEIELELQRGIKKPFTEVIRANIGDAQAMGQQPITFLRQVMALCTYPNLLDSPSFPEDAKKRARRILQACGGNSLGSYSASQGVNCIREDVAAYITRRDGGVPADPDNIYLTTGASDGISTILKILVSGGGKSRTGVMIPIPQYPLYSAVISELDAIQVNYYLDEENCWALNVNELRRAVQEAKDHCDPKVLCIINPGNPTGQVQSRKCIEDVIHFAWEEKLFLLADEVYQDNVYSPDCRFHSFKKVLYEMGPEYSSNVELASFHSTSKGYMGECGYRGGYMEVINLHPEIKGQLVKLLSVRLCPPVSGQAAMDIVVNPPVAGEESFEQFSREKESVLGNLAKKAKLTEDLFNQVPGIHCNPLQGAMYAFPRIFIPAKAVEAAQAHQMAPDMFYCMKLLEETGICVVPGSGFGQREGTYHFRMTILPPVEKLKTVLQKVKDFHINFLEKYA
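GPT2 10ng/uL, a-KG 250uM, L-Ala 2mM, HEPES pH7.5 + 0.0001% Tween; 30 min RT. Then Amplex mix (PO/HRP/ThPP), 30 min RT dark, fluorescence. AOA 50uM used as positive control.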
* marks the source's active call; other numbers are inactive results; i = inactive; ? = inconclusive; nt = not tested or not shown; ! = not confirmed by another sample; [ ] = dose if it differs, or a comment. Unless noted, the call rests on the fitted dose curve; in most records, active means well fitted curve in the direction sought with a large enough effect; inconclusive means small, poorly fitted or top-dose-only effect, or another doubt; inactive means no such curve, though single readings can be large; an effect the other way counts as inactive or inconclusive. On the % scale 0 is the no-effect control and ±100 the full control effect; potency means the concentration at half of the fitted maximal effect.

SMILES | FLuc inh | HEK293 tox | NIH3T3 tox | NPR1 antag | GPT2 inh
NCCCC(=O)N1CCC2(CC1)CN(C(=O)c1ccc(Cl)cc1)CCO2 | nt | 3% | 32µM* | nt | -3%
CCN(Cc1ccccc1)C(=O)CC1CCCCN(Cc2ccccc2)C1=O (stereo not given) | i | ? | ? | 3% | 0%
Cc1ccc(-c2cccc(CN3CCCC(NC(=O)NC(C)C)C3)c2)cc1Cl (stereo not given) | nt | -11% | ? | nt | -11%
Cc1ccc(C2Cn3nnc(C(=O)N4CCC(C(=O)NCc5ccco5)CC4)c3CO2)cc1 (stereo not given) | 32µM* | 3% | i | 5% | 1%
COc1ccc2c(c1)c(CN1CCc3nn(C)c(=O)n3CC1)cn2C | i | ? | ? | -8% | i
COc1cccc(-c2noc(N3CCCC3)n2)c1OC | ? | 0% | 3% | 5% | -8%
Cc1ccc(N2CCN(C(=O)c3cc4n(n3)CC(c3ccc(Cl)cc3)OC4)CC2)cc1 (stereo not given) | i | ? | ? | ? | -7%
COc1ccc(NC(=O)C2(C)CCc3cnc(NCc4ccccc4)nc32)cn1 (stereo not given) | i | ? | 13µM* | -1%[70.6 µM] | -3%[88.5 µM]
O=C(c1ccc(F)c(F)c1)N1CCN(c2cc(-c3ccc(F)cc3)[nH]n2)CC1 | i | ? | ? | ? | -2%
CC(C)(C)c1ccc(CN2CC3(COCC2=O)CN(c2ccccc2)C3)cc1 | i | ? | 79µM* | -2%[70.6 µM] | -3%[88.5 µM]
CCc1ccc(N2CC(c3noc(-c4ccc(OC)nc4OC)n3)CC2=O)cc1 (stereo not given) | i | 45µM* | ? | -20% | 0%
Cc1cc(F)ccc1OC1CN(C(=O)c2ccccn2)C1 | 50µM* | ? | ? | -2%[70.6 µM] | ?
CCc1ccc(N2CC(c3noc(-c4ccccc4)n3)CC2=O)cc1 (stereo not given) | i | 79µM* | ? | 1% | 1%
COc1ccc(-c2cc(N3CCC(NC(=O)c4cc(Cl)ccc4F)C3)n[nH]2)cc1 (stereo not given) | i | ? | ? | -11% | -23%
CCC(CC)C(=O)N1CC[C@H]2NC(=O)N(c3ccc(C(C)C)cc3)C(=O)[C@H]21 | i | ? | 4%[174 µM] | -11%[70.6 µM] | i
Cn1nccc1C(=O)N1CCC(Oc2ccccc2-c2nc(-c3ccccc3)no2)C1 (stereo not given) | i | ? | ? | -3% | 2%
O=C(C1CCCO1)N1CCc2c(n(Cc3ccccc3)n(-c3ccccc3)c2=O)C1 (stereo not given) | i | -6%[172 µM] | 32µM* | 2%[70.6 µM] | 0%[88.5 µM]
CSCCNC(=O)c1cc(Br)cn2ccnc12 | 45µM*! | -24%[172 µM] | -13%[138 µM] | 11%[70.6 µM] | 4%[88.5 µM]
CCCNC(=O)N(C1CCOCC1)C1CCN(S(=O)(=O)c2cc(F)ccc2C)CC1 | i | -15% | ? | 1% | -10%
O=C(NCCn1ccn2nc(-c3ccc(F)cc3)cc2c1=O)c1ccoc1 | ? | 50µM* | ? | -13% | i
Cc1cc(C(=O)NC2CCCN(c3ccnc4ccnn34)C2)ccc1Cl (stereo not given) | nt | ? | ? | nt | -5%
Cc1ccc(C2Cn3nnc(C(=O)N4CCC(C(=O)NCc5ccccc5F)CC4)c3CO2)cc1 (stereo not given) | 22µM* | -1% | i | 2% | -10%
COc1ccc(C)cc1NC(=O)N1C[C@@H](F)C[C@H]1C(=O)N1CCCCC1 | i | 1% | 35µM* | -13% | 4%
O=C1c2cnc(-c3ccncc3)nc2OCCN1c1ccccc1 | ? | ? | -23%[138 µM] | -5%[70.6 µM] | -18%[88.5 µM]
Cn1ncc2c(C(=O)NCc3cccnc3)cc(-c3cccc(C(F)(F)F)c3)nc21 | nt | 50µM* | ? | nt | i
Cc1cccc(-c2cccc(CN3CCC(N[S+](=O)([O-])c4ccccc4)CC3)c2)c1 | nt | 28µM* | 25µM* | nt | -2%
CC(C)c1noc(CC2CCN(C(=O)c3ccc(F)cc3Cl)CC2)n1 | i | ? | i | ? | i
CC(=O)NC[C@@H]1C=C(C)[C@H](Cc2nc3ccccc3n2C)C[C@H]1C(C)C | i | 35µM* | 79µM* | ? | 1%[88.5 µM]
CC(C)CN1CCC(N2CC(Oc3cccc(C(=O)N4CCCC4)c3)C2)CC1 | i | -5% | -10% | 10% | i
COc1ccc(-n2nc(C3CCN(Cc4ccc(C)cc4)CC3)[nH]c2=O)cc1 | i | 40µM*! | ? | -14% | -9%
